Sampled rows, rich in hits. Any-hit rate of the full collection: about 4.3%.
FAS TE block: FAS thioesterase domain inhibitors, primary screen, biochemical, fluorescence intensity, uHTS; recombinant FAS-TE, OMFH fluorogenic substrate, fluorescence endpoint; Fatty acid synthase (Homo sapiens), P49327; inhibition, % at 15 µM; 0.67% of 360,000 active;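 active = compounds whose normalised, plate-corrected inhibition of enzyme fluorescence in the single-dose primary screen is 50% or more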;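 note: 0% = DMSO with enzyme and 100% = substrate without enzyme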
HGIII-sPLA2 inh: human group III sPLA2 inhibitors, primary screen, biochemical, QFRET, BODIPY PC-A2 liposome substrate; AID 743126, 2013; inhibition, % at 12.2 µM; 0.56% of 370,000 active; QFRET BODIPY PC-A2 liposome hydrolysis, fluorescence;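 active = inhibition above mean plus 3 SD of compounds lying within the high and low control bounds, cut at about 19% in these data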;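 note: 0% = median of test compound wells and 100% = no enzyme DMSO wells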
NR3A LBD binder: binders of NR3A ligand-binding domain, primary screen, biophysical, differential scanning fluorimetry, uHTS; Tm shift relative to glycine control, % at 25 µM; 2.5% of 340,000 active; NR3A LBD differential scanning fluorimetry, Tm shift; 0% = protein alone, 100% = glycine-bound protein;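 active = melting temperature shift of at least 10% of the positive control shift, at one fixed dose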
ADAM10 inh: human ADAM10 inhibitors, primary screen, biochemical, QFRET, HTS; Disintegrin and metalloproteinase domain-containing protein 10 (Homo sapiens), O14672; recombinant ADAM10, EDANS/DABCYL FRET peptide cleavage, 3 h; inhibition, % at 7 µM; 0.62% of 370,000 active; AID 720582, 2013;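 active = inhibition above a per-campaign cutoff equal to the mean of compounds falling between control-based bounds plus 3 SD, cut at about 20% in these data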;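 note: 0% = DMSO wells while the 100% control is not disclosed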
ADAM17 inh: ADAM17 inhibitors, primary screen, biochemical, QFRET; AID 720648, 2013; recombinant ADAM17, EDANS/DABCYL FRET peptide cleavage; 0.83% of 370,000 active; inhibition, % at 6.95 µM;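 active = inhibition above the mean of compounds lying between control limits plus 3 SD, set per campaign, cut at about 8.5% in these data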;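 note: 0% = DMSO-only wells as the low control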
Starred values were filed as active, the others as inactive; / = no result given.

SMILES | FAS TE block | HGIII-sPLA2 inh | NR3A LBD binder | ADAM10 inh | ADAM17 inh
NC(=S)N/N=C/c1ccc(-c2cccc([N+](=O)[O-])c2)o1 | 3 | 8 | 9 | 12 | 4
O=C(N/N=C/c1ccc(F)c(F)c1)c1cc2c(s1)-c1ccccc1CC2 | -6 | -6 | 27* | -31 | -10
CN1CCN(S(=O)(=O)c2ccc(NC(=O)C(C)(C)C)cc2)CC1 | -5 | -1 | 11* | 3 | -1
COc1ccc(CNc2nc(C)c([N+](=O)[O-])c(C)c2C#N)cc1 | 43 | -3 | -8 | 4 | 2
Cc1ccccc1COc1ccc(/C=N/NC(=O)c2nnn(-c3nonc3N)c2CN2CCC(C)CC2)cc1 | 16 | -20 | 87* | 10 | -1
O=C(Nc1ccccc1C(=O)O)c1cccc(NC(=O)c2ccc(Br)o2)c1 | 2 | -8 | 2 | -8 | 6
CN(C)c1nc(N/N=C/c2ccccc2O)nc(Nc2ccc(F)cc2)n1 | 10 | -6 | 38* | 4 | -2
O=C(Nc1cccc(NC(=O)c2cccs2)c1)c1ccc([N+](=O)[O-])o1 | 26 | -13 | 8 | 1 | 0
COc1ccc(CCNc2ccc(C(CC(N)=O)NC(=O)c3cc(OC)ccc3OC)cc2[N+](=O)[O-])cc1 (configuration not stated) | 8 | -8 | 42* | -11 | 1
COc1ccc(S(=O)(=O)c2nnn(-c3cccc(Cl)c3)c2N)cc1 | 10 | -10 | 19* | 16 | 5
N#Cc1c(N)n(-c2ccccc2)c(=O)c2cc([N+](=O)[O-])ccc12 | 18 | 6 | 25* | -2 | -3
CCN(CC)CCN1C(=O)C(O)=C(C(C)=O)C1c1ccc(OC)c(OC)c1 (configuration not stated) | -2 | 12 | 11* | -1 | -5
CCC(NC(=O)CCCN1C(=O)COc2ccc(C)cc21)c1ccccc1 (configuration not stated) | / | 0 | / | -2 | -3
COc1cc(OC)c(NC(=O)c2cccc(F)c2)cc1Cl | 2 | 5 | -11 | -1 | 3
Cc1ccc(CSc2nnc(-c3ccc(NS(=O)(=O)c4ccccc4)cc3)o2)cc1 | 19 | -66 | 16* | 18 | 9
C#CCCCN([C@@H](CC(C)C)C(=O)OC)S(=O)(=O)c1ccc(F)cc1Br | / | 5 | / | 5 | 1
Fc1ccc(Nc2ccc(-c3ccc(F)cc3)nn2)cc1 | 9 | 1 | 26* | -1 | -1
O=C(Nc1ccccc1)c1ccc(N2CCN(c3ccccc3)CC2)c(S(=O)(=O)N2CCOCC2)c1 | 56* | -1 | -1 | 9 | 0
COc1ccc(-c2c(C)c3cc(O)ccc3oc2=O)cc1OC | -11 | -8 | 42* | -2 | -7
CC12CCC3C(CCC4CC(O)CCC43C)C1CC(O)C2 (configuration not stated) | 1 | -1 | -3 | 1 | 0
CCOC(=O)C1=C(C)NC(=O)NC1c1cc(Br)c(O)c(OC)c1 (configuration not stated) | -3 | -8 | 0 | -2 | -5
COc1ccccc1OC(C)C(=O)O (configuration not stated) | -8 | 3 | 13* | 2 | -5
CCOC(=O)c1ccc(NC(=O)c2nc[nH]c2C(=O)NCCNC(=O)c2[nH]cnc2C(=O)Nc2ccc(C(=O)OCC)cc2)cc1 | -10 | 4 | 15* | 5 | 8
CCOc1ccc(S(=O)(=O)NCCC(=O)N2CC(C)OC(C)C2)cc1 (configuration not stated) | -4 | 4 | 1 | -6 | -3
O=C(NCc1cccc(F)c1)c1ccc(N2C(=O)Cn3c(cc4sccc43)C2=O)cc1 | 4 | 0 | 17* | -6 | -5
SMILES | FAS TE block | HGIII-sPLA2 inh | NR3A LBD binder | ADAM10 inh | ADAM17 inh
CCOC(=O)CN1C(c2ccc(O)cc2)Nc2ccc(Br)cc2C1c1ccccc1 (configuration not stated) | 32 | 3 | 19* | 7 | 4
CC1Cc2nc(SCC(=O)c3ccccc3)n(Cc3ccccc3)c(=O)c2S1 (configuration not stated) | 25 | -43 | 8 | 20* | 3
CCn1c2ccccc2c2cc(/C=N/NC(=O)c3ccc(O)cc3)ccc21 | 9 | -13 | 38* | -189 | -54
CCOC(=O)C1=C(c2ccccc2)c2ccccc2N(S(=O)(=O)C(F)(F)F)C1C(=O)OCC (configuration not stated) | 12 | -4 | 0 | -21 | -7
CCCNC(=S)Nc1ccccc1 | -6 | 7 | 2 | 3 | -4
CN1CCCCC(NC(=O)c2ccc(C#N)cc2)C1=O (configuration not stated) | / | 2 | / | -3 | -2
CCC1CCCCN1C(=O)n1ncc(C(O)(c2ccccc2)c2ccccc2)n1 (configuration not stated) | / | -10 | / | 1 | 0
CCCCCCc1ccc(-c2ncc(N)cn2)cc1 | 29 | -9 | 11* | -3 | 4
CN(C)S(=O)(=O)c1cccc(-c2nn(-c3ccccc3)cc2/C=C2\SC(=S)NC2=O)c1 | 40 | -14 | 11* | 12 | 5
C=CCN(C(=O)[C@@H](CCCC)[C@@H](O)c1ccc(C(C)=O)cc1)c1ccccc1 | / | -11 | / | 3 | 0
O=[N+]([O-])c1ccc2nc(NN=Cc3ccc(O)cc3)sc2c1 | 9 | -34 | 23* | 7 | 3
Cn1c(=O)c2ccccc2n(C)c1=O | / | 15 | / | -22 | -2
Cc1ccc(C(=O)OCC(=O)c2c[nH]c3ccccc23)cc1 | -2 | -6 | -2 | 5 | 2
O=C(O)c1sc2cc(C(F)(F)F)cnc2c1-c1cccs1 | -3 | -2 | 4 | -56 | -19
Cc1cc(-c2nc(C)c(-c3nnc(SCC(=O)Nc4cc(Cl)cc(Cl)c4)n3C)s2)no1 | -1 | -2 | -6 | -15 | -5
Cc1ccc(-c2csc3nc(SCC(=O)N(C)C)n(Cc4ccccc4)c(=O)c23)cc1 | 20 | -1 | 1 | 2 | -2
CCCC[C@H](C(=O)N(C)c1ccccc1)[C@@H](O)c1ccc(Cl)cc1 | / | -2 | / | 5 | -3
Cc1ccc(NC(=S)N2CCOCC2)c(C)c1 | -7 | 1 | 16* | -4 | -4
C=CCNC(=O)/C(C#N)=C\c1cc(Cl)c(O)c(OCC)c1 | -10 | 2 | -11 | 6 | 3
CC1CCN(S(=O)(=O)c2ccc(C(=O)OC(C)C(=O)N(C)C3CCCCC3)cc2)CC1 (configuration not stated) | 1 | 3 | 15* | -4 | -4
Cc1ccc2nc(-c3sc4nc(C)cc(C)c4c3N)[nH]c2c1 | -4 | 2 | 15* | -136 | -42
